Results filed as inconclusive are left out. Activity calls are given as the source filed them. The calls were made as follows, unless noted: active = hit-call score of the fitted dose curve at least 0.9, where 1 is the maximum; inconclusive = response in the unintended direction; inactive = score below 0.9.
Key:
[1] = TOX21_p53_BLA_p2_viability: Viability Assessment in the Tox21 HCT-116 p53 Agonism Beta-lactamase Assay, Phase 2 (AID 2283591);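 also: compound exposure lasted 16 h at 37 °C; actives lower the ATP signal meaning cytotoxicity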
In short: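 HCT116 p53-bla cells, 4000/well, dosed after 5 h plating (217-fold dilution of DMSO stocks) and incubated 16 h at 37C. Viability taken as cellular ATP by CellTiter-Glo luminescence after 30 min RT; signal loss marks cytotoxicity.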

[2] = biological target: Cellular tumor antigen p53 (Homo sapiens) (UniProt P04637); test: TOX21_p53_BLA_p2_ratio: Tox21 HCT-116 p53 Agonism Beta-lactamase Assay, Ratio, Phase 2 (AID 2283592)
In short: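 DMSO-normalized, positive-direction endpoint derived from the 460 nm/530 nm FRET ratio in HCT116 p53 beta-lactamase reporter cells exposed 16 h at 37C and loaded with CCF4-AM for 2 h.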

[3] = TOX21_p53_BLA_p4_viability: Viability Assessment in the Tox21 HCT-116 p53 Agonism Beta-lactamase Assay, Phase 4 (AID 2283597);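 also: hits lower the luminescence signal meaning cytotoxicity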
In short: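 In this multiplexed secondary endpoint, HCT116 cells (4000 per well, compound at 5 h, 16 h treatment) received CellTiter-Glo after the beta-lactamase read. Luminescence after 30 min RT reflects ATP, and falling signal marks cytotoxicity.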

[4] = biological target: Cellular tumor antigen p53 (Homo sapiens) (UniProt P04637); test: TOX21_p53_BLA_p5_ratio: Tox21 HCT-116 p53 Agonism Beta-lactamase Assay, Ratio, Phase 5 (AID 2283599)
In short: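 HCT-116 p53-bla cells (4000/well) plated 5 h, dosed with compound (217-fold DMSO dilution) for 16 h at 37 C; CCF4-AM substrate 2 h at room temperature. Activity is the 460/530 nm emission ratio (405 nm excitation), fitted in gain-of-signal direction versus DMSO.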

[5] = TOX21_p53_BLA_p5_viability: Viability Assessment in the Tox21 HCT-116 p53 Agonism Beta-lactamase Assay, Phase 5 (AID 2283600)
In short: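 Here cell health was gauged by ATP levels in wells holding 4000 cells, each treated 16 h with DMSO-delivered compounds at 217-fold dilution; reduced luminescence marked toxicity.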

[6] = biological target: Cellular tumor antigen p53 (Homo sapiens) (UniProt P04637); test: TOX21_p53_BLA_p4_ratio: Tox21 HCT-116 p53 Agonism Beta-lactamase Assay, Ratio, Phase 4 (AID 2283601)
In short: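 HCT-116 p53 beta-lactamase reporter cells (4000/well) preincubated 5 h, then compound (217-fold dilution of DMSO stock) for 16 h at 37C. CCF4-AM substrate added 2 h at room temperature; 460/530 nm emission ratio fitted upward versus DMSO.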

[7] = CCTE_Harrill_HTTr_Viability_MCF7: CCTE's 6-hour Cell Viability Assessment for the High-Throughput Transcriptomics (HTTr) Platform, in MCF-7 cells cultured in DMEM + 10% fetal bovine serum, Harrill Lab (AID 2284010; active = hit-call score of the fitted dose curve at least 0.9, where 1 is the maximum; inactive = score below 0.9)
In short: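 Read-out is propidium iodide gain of signal by high-content imaging, reflecting membrane integrity loss. Measurements are taken 6 h after dosing, eight concentrations per chemical, with DMSO serving as baseline for bidirectional curve fitting.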

[8] = CCTE_Harrill_HTTr_Apoptosis_MCF7: CCTE's 6-hour Apoptosis Assessment for the High-Throughput Transcriptomics (HTTr) Platform, in MCF-7 cells cultured in DMEM + 10% fetal bovine serum, Harrill Lab (AID 2284011; active = hit-call score of the fitted dose curve at least 0.9, where 1 is the maximum; inactive = score below 0.9)
In short: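 Apoptosis in MCF-7 cells grown in DMEM with 10% fetal bovine serum was scored after a six hour exposure by high content imaging of caspase-3/7 activation (CellEvent Caspase 3/7 Green), with DMSO serving as negative control and baseline.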

Measured: outcome

Cellular tumor antigen p53 (Homo sapiens), sequence (P04637 whole entry, looked up): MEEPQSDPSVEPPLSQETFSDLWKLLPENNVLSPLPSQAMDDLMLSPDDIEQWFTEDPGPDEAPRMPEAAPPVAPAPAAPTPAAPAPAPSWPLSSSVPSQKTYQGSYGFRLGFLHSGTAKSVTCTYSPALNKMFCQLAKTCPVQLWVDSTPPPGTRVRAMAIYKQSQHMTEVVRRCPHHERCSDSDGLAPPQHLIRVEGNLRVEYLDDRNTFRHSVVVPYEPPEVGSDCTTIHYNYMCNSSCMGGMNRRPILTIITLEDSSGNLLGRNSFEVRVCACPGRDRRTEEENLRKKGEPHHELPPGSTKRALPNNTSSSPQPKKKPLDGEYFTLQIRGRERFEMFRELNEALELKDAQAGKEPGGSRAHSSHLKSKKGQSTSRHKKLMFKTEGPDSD

CCCCCOC(=O)Nc1nc(=O)n([C@@H]2O[C@H](C)[C@@H](O)[C@H]2O)cc1F
not listed: [7] | [8]
inactive: all other assays above

CC(COc1ccc(C(C)(C)C)cc1)OS(=O)OCCCl (stereo unspecified)
not listed: [7] | [8]
inactive: all other assays above

S=C1SCN(Cc2ccccc2)CN1Cc1ccccc1
not listed: [7] | [8]
inactive: all other assays above

CCc1cn([C@H]2C[C@H](O)[C@@H](CO)O2)c(=O)[nH]c1=O
not listed: [7] | [8]
inactive: all other assays above

COc1cc(-c2ccc(N=C=O)c(OC)c2)ccc1N=C=O
inactive: [1] | [2] | [3] | [4] | [6]

Nc1ncnc(Nc2ccc(Cl)cc2)n1
not listed: [7] | [8]
inactive: all other assays above

OCc1ccccn1
not listed: [7] | [8]
inactive: all other assays above

CC[C@@H](C)[C@@H](N)C(=O)O
inactive: [1] | [2] | [3] | [4]

O=c1[nH]c(=O)c2ccccc2o1
inactive: [1] | [2] | [4]

NS(=O)(=O)c1cc2c(cc1Cl)NC(CC1CCCC1)NS2(=O)=O (stereo unspecified)
inactive: [1] | [2] | [4] | [5]

CCOC(=N)CC(=O)OCC
inactive: [1] | [2] | [3] | [7] | [8]

CCNc1cc(O)ccc1C
inactive: [1] | [2] | [3] | [5] | [6]

CC1(C)S[C@@H]2[C@H](N=CN3CCCCCC3)C(=O)N2[C@H]1C(=O)O
inactive: [1] | [2] | [3] | [5] | [6]

CCC(C)(C)C
inactive: [1] | [2] | [3] | [6]

CC1(C)[C@@H]2CC[C@]3(C2)[C@@H]1C(=O)CCC3(C)C
inactive: [1] | [2] | [3] | [5] | [6]
